Where “and” joins values, the source holds several entries; their conditions need not be identical. Equal entries are not always repeated. Inconclusive results are not listed. A call without a number means that no potency is given here. More than one record can exist for a structure, and the calls need not agree. Calls of active or inactive are those of the source. Unless noted, the call rests on the fitted dose curve.
Experiments:
[1] = Nuclear factor erythroid 2-related factor 2/antioxidant responsive element (Nrf2/ARE) small molecule agonists: qHTS cell viability counter screen in human keratinocytes (AID 1919968; active means well fitted curve in the direction sought with a large enough effect in the repeat runs; an effect the other way counts as inactive or inconclusive; further: nearly all actives have a fitted effect of over 55% in size; further: potency means the concentration at half of the fitted maximal effect)
How it was run: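 Cells of the KeratinoSens line were plated at 1,500 per well and left for 5 h before compound transfer from DMSO stocks. After a 23 h incubation (37 C, 5% CO2), CellTiter-Fluor was added. Signal was taken as fluorescence intensity 1 h later.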

[2] = Nuclear factor erythroid 2-related factor 2/antioxidant responsive element (Nrf2/ARE) small molecule agonists: luciferase reporter gene qHTS assay in human keratinocytes (AID 1919969); further: nearly all actives have a fitted effect of over 35% in size; further: potency means the concentration at half of the fitted maximal effect
[3] = molecular target: Gonadotropin-releasing hormone receptor (Homo sapiens) (UniProt P30968); test: Human gonadotropin-releasing hormone receptor (GnRHR) small molecule agonists, calcium flux assay in GnRHR-HEK293 cells (AID 1920063); further: nearly all actives have a fitted effect of over 35% in size
How it was run: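 Compounds dissolved in DMSO are pin-transferred onto dye-loaded GnRHR-HEK293 cells, which were seeded 18 h before at 37 C/5% CO2. Calcium signal is read as fluorescence intensity at 1 s intervals for 3 min.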

[4] = molecular target: KiSS-1 receptor (Homo sapiens) (UniProt Q969F8); test: Human kisspeptin (KISS1R) small molecule agonists, calcium flux assay in KISS1R-HEK293 cells (AID 1920064; active means well fitted curve in the direction sought with a large enough effect in the repeat runs; an effect the other way counts as inactive or inconclusive)
How it was run: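 Cell line: HEK293, stable human KISS1R. Dye loading 1 h at 37 C after 18 h culture. Read: kinetic fluorescence, 480/540 nm, 3 min at 1 s intervals.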

[5] = G protein-coupled receptor (GPCR) small molecule agonists, calcium flux assay: HEK293 wild type cell line counter screen (AID 1920065)
How it was run: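 Tox21 10K compounds, 15 concentrations each in triplicate, pin-transferred in DMSO onto dye-loaded cells; kinetic read at 480/540 nm for 3 min, 1 s intervals.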

[6] = p53 small molecule agonists, cell-based qHTS assay with human liver microsomes: qHTS cell viability counter screen (AID 1963579); further: nearly all actives have a fitted effect of over 45% in size; further: potency means the concentration at half of the fitted maximal effect
How it was run: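 Metabolically activated exposure: compounds, human liver microsomes and NADPH (0.5 mg/mL final apiece) were added to p53RE-bla cells seeded 5 h earlier, left 16 h at 37 C, and then assessed for viability by CellTiter-Glo luminescence.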

[7] = p53 small molecule agonists, cell-based qHTS assay with rat liver microsomes: qHTS cell viability counter screen (AID 1963580); further: nearly all actives have a fitted effect of over 45% in size; further: potency means the concentration at half of the fitted maximal effect
How it was run: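 Rat liver microsome (0.5 mg/mL final) and NADPH (0.5 mg/mL final) co-incubation with compounds for 16 h at 37 C on HCT-116 p53RE-bla cells; cytotoxicity taken from intracellular ATP luminescence.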

[8] = p53 small molecule agonists, cell-based qHTS assay: qHTS cell viability counter screen (AID 1963581); further: nearly all actives have a fitted effect of over 45% in size
How it was run: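 ATP content measured by luminescence in HCT-116 p53RE-bla cells treated 16 h at 37 C, same wells as the reporter screen.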

[9] = molecular target: 5-hydroxytryptamine receptor 2A (Homo sapiens) (UniProt P28223); test: 5-hydroxytryptamine receptor 2A (HTR2A) small molecule antagonists, cell-based qHTS assay (AID 1963586); further: nearly all actives have a fitted effect of over 45% in size
How it was run: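 CHO cells stably expressing human HTR2A were plated for 18 h at 37 C, then loaded with calcium dye for 1 h. Compounds were preincubated 5 min at room temperature before DOI (4 nM solution) was added. Kinetic fluorescence was read for 3 min.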

[10] = molecular target: 5-hydroxytryptamine receptor 2A (Homo sapiens) (UniProt P28223); test: 5-hydroxytryptamine receptor 2A (HTR2A) small molecule agonists, cell-based qHTS assay (AID 1963587); further: nearly all actives have a fitted effect of over 30% in size
How it was run: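 Kinetic calcium-flux fluorescence (2 min, 1 sec intervals) after compound addition in agonist mode. HTR2A-CHO cells were cultured 18 h, then dye-loaded 1 h at 37 C.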

[11] = molecular target: Muscarinic acetylcholine receptor M1 (Homo sapiens) (UniProt P11229); test: Cholinergic receptor muscarinic 1 (CHRM1) small molecule antagonists, cell-based qHTS assay (AID 1963588); further: nearly all actives have a fitted effect of over 40% in size
How it was run: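 Compounds were tested at 15 concentrations in three independent runs. Dye-loaded CHRM1-CHO cells were exposed 5 min at room temperature before stimulation by acetylcholine added at 50nM. Intracellular calcium was read kinetically on FDSS for 3 min.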

[12] = molecular target: Muscarinic acetylcholine receptor M1 (Homo sapiens) (UniProt P11229); test: Cholinergic receptor muscarinic 1 (CHRM1) small molecule agonists, cell-based qHTS assay (AID 1963589); further: nearly all actives have a fitted effect of over 35% in size
How it was run: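 Homogeneous fluorescence calcium flux, agonist mode. Human M1-expressing CHO cells; compound dosed at 15 concentrations, three independent runs; signal sampled every 1 sec.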

[13] = cAMP Responsive Elements (CRE) small molecule agonists, cell-based qHTS assay (AID 1963590)
How it was run: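 HEK 293T cells stably bearing CRE-bla were plated at 2,000 cells per well and rested 18 h. Compounds, positive controls or DMSO were added for 3 h at 37 C. LiveBLAzer B/G substrate was then loaded for 2 h at room temperature.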

[14] = cAMP Responsive Elements (CRE) small molecule antagonists, cell-based qHTS assay (AID 1963591; active means well fitted inhibition curve with a large enough effect in the signal ratio in the repeat runs, not every such curve was filed as active; the % refers to the signal ratio)
How it was run: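 First, CRE-bla HEK293T cells settled 18 h at 37 C. Next, compound and 0.25 uM final NKH477 were applied for 3 h. Last, LiveBLAzer B/G substrate was loaded for 2 h at room temperature.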

[15] = molecular target: Beta-2 adrenergic receptor (Homo sapiens) (UniProt P07550); test: Adrenergic beta2 receptor (ADRB2) small molecule antagonists, cell-based qHTS assay (AID 1963592); further: series mostly up to about 92 µM; nearly all actives have a fitted effect of over 50% in size
How it was run: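 Assay format: CHO-ADRB2 cells, 18-20hr seeding at 37C/5% CO2, then compound plus 1nM isoproterenol agonist mix for 0.5hr RT. Homogeneous time-resolved fluorescence cAMP detection after 1hr, expressed as 665/615 nm ratio.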

[16] = molecular target: Beta-2 adrenergic receptor (Homo sapiens) (UniProt P07550); test: Adrenergic beta2 receptor (ADRB2) small molecule agonists, cell-based qHTS assay (AID 1963593);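 further: CHO cells stably overexpressing human ADRB2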
How it was run: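 CHO cells stably over-expressing ADRB2 were plated overnight at 37C, then dosed with compounds plus a stimulation mix containing 100uM IBMX and 25uM Ro-20-1724 for 0.5hr at room temperature. cAMP was measured by HTRF competition, 1hr.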

[17] = molecular target: D(2) dopamine receptor (Homo sapiens) (UniProt P14416); test: Dopamine D2 receptor (DRD2) small molecule agonists, cell-based qHTS assay (AID 1963594); further: nearly all actives have a fitted effect of over 35% in size
How it was run: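 cAMP accumulation in DRD2-HEK293 cells measured by HTRF after 1 h detection; compounds added 10 min before NKH477 (200nM […]) forskolin-analogue stimulation, 30 min at room temperature, with Ro20-1724 present at 0.1 mM final.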

[18] = molecular target: D(2) dopamine receptor (Homo sapiens) (UniProt P14416); test: Dopamine D2 receptor (DRD2) small molecule antagonists, cell-based qHTS assay (AID 1963595; active means well fitted inhibition curve with a large enough effect in the signal ratio in the repeat runs, with a control signal flat; the % refers to the signal ratio)
How it was run: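 HEK293 cells stably expressing DRD2 were preincubated with 0.1 mM Ro20-1724, then with compound for 10 min at room temperature. Cells were stimulated with 200 nM NKH477 plus 12 nM quinpirole for 30 min, and cAMP was read by HTRF.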

Muscarinic acetylcholine receptor M1 (Homo sapiens), sequence (P11229 whole entry, looked up): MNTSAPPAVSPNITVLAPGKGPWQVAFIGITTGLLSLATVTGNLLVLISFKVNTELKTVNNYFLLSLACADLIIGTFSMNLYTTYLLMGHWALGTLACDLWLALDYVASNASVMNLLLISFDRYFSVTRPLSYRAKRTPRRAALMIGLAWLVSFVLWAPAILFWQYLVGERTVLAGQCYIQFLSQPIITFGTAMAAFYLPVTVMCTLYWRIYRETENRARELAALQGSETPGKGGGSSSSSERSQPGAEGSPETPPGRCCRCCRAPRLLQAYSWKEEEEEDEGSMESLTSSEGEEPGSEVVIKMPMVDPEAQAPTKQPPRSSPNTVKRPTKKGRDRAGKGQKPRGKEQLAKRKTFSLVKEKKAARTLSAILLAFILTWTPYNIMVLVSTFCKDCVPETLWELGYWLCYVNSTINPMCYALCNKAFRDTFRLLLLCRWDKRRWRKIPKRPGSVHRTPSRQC
5-hydroxytryptamine receptor 2A (Homo sapiens), sequence (P28223 whole entry, looked up): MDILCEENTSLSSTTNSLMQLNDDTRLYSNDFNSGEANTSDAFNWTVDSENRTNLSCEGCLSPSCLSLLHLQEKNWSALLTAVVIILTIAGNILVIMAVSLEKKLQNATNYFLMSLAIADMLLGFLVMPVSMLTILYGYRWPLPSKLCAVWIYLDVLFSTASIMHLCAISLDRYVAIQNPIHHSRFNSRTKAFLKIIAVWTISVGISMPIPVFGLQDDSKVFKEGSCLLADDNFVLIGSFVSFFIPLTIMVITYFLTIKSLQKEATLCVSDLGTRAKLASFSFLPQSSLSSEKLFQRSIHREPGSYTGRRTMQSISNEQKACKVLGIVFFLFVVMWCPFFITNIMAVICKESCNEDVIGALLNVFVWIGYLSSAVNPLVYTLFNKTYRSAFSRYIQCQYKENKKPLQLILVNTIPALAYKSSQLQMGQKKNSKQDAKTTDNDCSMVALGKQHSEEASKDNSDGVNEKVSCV
KiSS-1 receptor (Homo sapiens), sequence (Q969F8 whole entry, looked up): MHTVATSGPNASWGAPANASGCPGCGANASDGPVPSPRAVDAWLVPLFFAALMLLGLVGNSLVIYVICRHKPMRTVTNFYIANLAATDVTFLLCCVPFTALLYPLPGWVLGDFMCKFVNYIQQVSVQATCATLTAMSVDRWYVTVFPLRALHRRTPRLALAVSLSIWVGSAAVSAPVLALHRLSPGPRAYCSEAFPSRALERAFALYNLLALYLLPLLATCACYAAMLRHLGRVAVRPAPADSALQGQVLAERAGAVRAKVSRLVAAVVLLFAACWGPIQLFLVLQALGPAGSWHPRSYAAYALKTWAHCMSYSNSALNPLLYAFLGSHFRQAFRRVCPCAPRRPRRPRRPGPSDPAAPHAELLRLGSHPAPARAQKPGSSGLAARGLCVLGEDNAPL
Gonadotropin-releasing hormone receptor (Homo sapiens), sequence (P30968 whole entry, looked up): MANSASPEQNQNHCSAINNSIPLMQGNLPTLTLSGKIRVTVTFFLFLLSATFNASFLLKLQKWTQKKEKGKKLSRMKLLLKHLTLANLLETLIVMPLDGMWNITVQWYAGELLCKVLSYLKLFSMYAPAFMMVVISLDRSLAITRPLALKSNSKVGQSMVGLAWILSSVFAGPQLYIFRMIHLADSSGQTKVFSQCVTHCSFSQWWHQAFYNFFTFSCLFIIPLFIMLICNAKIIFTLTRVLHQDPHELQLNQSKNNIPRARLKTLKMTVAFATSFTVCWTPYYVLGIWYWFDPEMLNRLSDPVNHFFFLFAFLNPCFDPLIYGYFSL
D(2) dopamine receptor (Homo sapiens), sequence (P14416 whole entry, looked up): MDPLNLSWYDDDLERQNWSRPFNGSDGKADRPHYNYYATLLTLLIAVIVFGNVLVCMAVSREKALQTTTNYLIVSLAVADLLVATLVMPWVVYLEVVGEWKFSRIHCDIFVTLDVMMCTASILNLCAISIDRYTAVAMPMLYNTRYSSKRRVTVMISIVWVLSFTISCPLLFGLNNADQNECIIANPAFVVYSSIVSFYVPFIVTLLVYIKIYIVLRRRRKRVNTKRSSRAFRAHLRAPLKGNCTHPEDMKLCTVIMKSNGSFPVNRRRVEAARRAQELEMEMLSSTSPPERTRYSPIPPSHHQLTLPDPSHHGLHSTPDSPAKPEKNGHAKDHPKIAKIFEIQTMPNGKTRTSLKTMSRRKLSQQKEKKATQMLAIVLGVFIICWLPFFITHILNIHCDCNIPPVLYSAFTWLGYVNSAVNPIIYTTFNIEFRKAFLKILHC
Beta-2 adrenergic receptor (Homo sapiens), sequence (P07550 whole entry, looked up): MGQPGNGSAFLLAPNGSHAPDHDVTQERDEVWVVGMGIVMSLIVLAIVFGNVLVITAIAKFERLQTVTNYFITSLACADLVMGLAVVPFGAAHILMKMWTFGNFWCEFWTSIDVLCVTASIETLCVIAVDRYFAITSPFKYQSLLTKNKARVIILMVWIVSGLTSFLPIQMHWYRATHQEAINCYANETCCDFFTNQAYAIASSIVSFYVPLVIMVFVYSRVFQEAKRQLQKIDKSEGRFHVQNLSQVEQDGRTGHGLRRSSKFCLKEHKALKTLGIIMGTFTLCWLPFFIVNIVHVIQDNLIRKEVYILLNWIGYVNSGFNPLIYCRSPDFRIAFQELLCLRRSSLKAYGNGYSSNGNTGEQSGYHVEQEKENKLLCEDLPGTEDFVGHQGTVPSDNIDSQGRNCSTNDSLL

SMILES	Potency [1]	Potency [2]	Potency [3]	Potency [4]	Potency [5]	Potency [6]	Potency [7]	Potency [8]	Potency [9]	Potency [10]	Potency [11]	Potency [12]	Potency [13]	Potency [14]	Potency [15]	Potency [16]	Potency [17]	Potency [18]
CC(Cl)(Cl)C(=O)O	inactive	inactive	inactive	inactive	inactive	inactive	inactive	inactive	inactive	inactive	inactive	inactive	inactive	inactive	inactive	inactive	inactive	inactive
Oc1cc(Cl)c(Cl)cc1Cl	inactive	inactive	inactive	inactive	inactive	inactive	40.5 µM (active) and inactive	inactive	inactive	inactive	inactive	inactive	–	inactive	inactive	–	inactive	inactive
CN(C)[C@@H]1C(=O)C(C(N)=O)=C(O)[C@@]2(O)C(=O)C3=C(O)c4c(O)cccc4[C@@](C)(O)[C@H]3[C@H](O)[C@@H]12	inactive	inactive	inactive	inactive	inactive	inactive	inactive	inactive	inactive	inactive	inactive	inactive	inactive	inactive	inactive	inactive	inactive	inactive
Cc1cc(Cl)ccc1N	inactive	inactive	inactive	inactive	inactive	inactive	inactive	inactive	inactive	inactive	inactive	inactive	inactive	inactive	inactive	inactive	inactive	–
ClC(Cl)=C(Cl)C(Cl)=C(Cl)Cl	inactive	inactive	inactive	inactive	inactive	inactive	inactive	inactive	inactive	inactive	inactive	inactive	inactive	inactive	inactive	inactive	inactive	inactive
CCn1cc[n+](C)c1	inactive	inactive	inactive	inactive	inactive	inactive	inactive	inactive	inactive	inactive	inactive	inactive	inactive	inactive	–	inactive	inactive	inactive
C[C@]12CC[C@H]3[C@@H](CC[C@@]45O[C@@H]4C(O)=C(C#N)C[C@]35C)[C@@H]1CC[C@@H]2O	inactive	68.6 µM (active) and inactive	inactive	inactive	inactive	inactive	inactive	inactive	inactive	inactive	inactive	inactive	–	–	inactive	inactive	inactive	inactive
CCN(CC)C(=O)SCc1ccc(Cl)cc1	inactive	inactive	inactive	inactive	inactive	inactive	inactive	inactive	–	inactive	–	inactive	inactive	inactive	–	–	inactive	inactive
Nc1ncn[nH]1	inactive	inactive	inactive	inactive	inactive	inactive	inactive	inactive	inactive	inactive	inactive	inactive	inactive	inactive	inactive	inactive	inactive	inactive
NN=C(N)N	inactive	inactive	inactive	inactive	inactive	inactive	inactive	inactive	inactive	inactive	inactive	inactive	inactive	inactive	inactive	inactive	inactive	inactive
CCc1cccc(CC)c1N(COC)C(=O)CCl	inactive	47 µM (active) and 54.5 µM (active)	inactive	inactive	inactive	inactive	inactive	inactive	inactive	inactive	inactive	inactive	–	–	inactive	–	inactive	inactive
CCCCCCCCCCCC(=O)O	inactive	inactive	inactive	inactive	inactive	inactive	inactive	inactive	inactive	inactive	inactive	inactive	inactive	inactive	–	inactive	inactive	–
CC(=O)/C=C/c1ccccc1	inactive	60 µM (active) and inactive	inactive	inactive	inactive	inactive	inactive	inactive	inactive	inactive	inactive	inactive	inactive	inactive	inactive	inactive	inactive	inactive
C=CC(Cl)CCl (stereo not drawn)	inactive	inactive	inactive	inactive	inactive	inactive	inactive	inactive	inactive	inactive	inactive	inactive	inactive	inactive	–	–	inactive	inactive
CCN(CC)C(=S)S	27.5 µM (active) and 7.65 µM (active) and 13.7 µM (active)	inactive	inactive	inactive	inactive	29.1 µM (active) and inactive	inactive	inactive	inactive	inactive	inactive	inactive	inactive	inactive	inactive	inactive	inactive	inactive

Source: PubChem BioAssay (Tox21)
